Measurements as given in PubChem BioAssay (NCATS).
Results filed as inconclusive are left out. Calls of active or inactive are those of the source. Calls come from the whole dose curve; as a rule, active = well fitted inhibition curve with a large enough effect; inconclusive = small, poorly fitted or top-dose-only effect; inactive = flat fitted curve, though single readings scatter.

Assays:
Assay in all cases: qHTS profiling for inhibitors of Plasmodium falciparum proliferation (AID 504749); note: nearly all actives have a fitted effect of over 60% in size;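 for activity, negative = inhibition: 0% = DMSO vehicle and full inhibition = artemisinin control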
Conditions in all cases: P. falciparum in erythrocytes, SYBR Green DNA, 72 h; series mostly up to 28.7 µM
CP185 = system: CP185
Summary of the method: (§1)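 SYBR Green fluorescence (ex 485 nm, em 535 nm) reports parasite DNA after 72 h compound exposure of infected red cells at 0.3% parasitemia, 2.5% hematocrit; signal normalized to 0.29 uM artemisinin and vehicle wells.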

CP191 = system: CP191
Summary of the method: as §1

CP192 = system: CP192
Summary of the method: as §1

CP194 = system: CP194
Summary of the method: as §1

CP201 = system: CP201
Summary of the method: as §1

CP211 = system: CP211
Summary of the method: as §1

CP217 = system: CP217
Summary of the method: as §1

CP237 = system: CP237
Summary of the method: as §1

CP215 = system: CP215
Summary of the method: as §1

CP203 = system: CP203
Summary of the method: as §1
Potency is the fitted concentration of half-maximal effect.

C=C(C)[C@H]1CN[C@H](C(=O)O)[C@H]1CC(=O)O
inactive: Potency (CP185) | Potency (CP191) | Potency (CP192) | Potency (CP194) | Potency (CP201) | Potency (CP211) | Potency (CP217) | Potency (CP237)

CCOP(=S)(OCC)Oc1ccc2c(C)c(Cl)c(=O)oc2c1
inactive: Potency (CP192)

c1ccc2c(c1)sc1ccccc12
inactive: Potency (CP185) | Potency (CP191) | Potency (CP192) | Potency (CP194) | Potency (CP201) | Potency (CP211) | Potency (CP215) | Potency (CP217) | Potency (CP237)

Clc1cccc(SC2CCNCC2)n1
inactive: Potency (CP185) | Potency (CP191) | Potency (CP192) | Potency (CP194) | Potency (CP201) | Potency (CP211) | Potency (CP215) | Potency (CP217) | Potency (CP237)

NC(=O)c1cc([N+](=O)[O-])cc([N+](=O)[O-])c1
inactive: Potency (CP192) | Potency (CP194) | Potency (CP201) | Potency (CP215)

CCC(C)(C)c1ccc(O)cc1
inactive: Potency (CP185) | Potency (CP191) | Potency (CP192) | Potency (CP194) | Potency (CP201) | Potency (CP211) | Potency (CP215) | Potency (CP217) | Potency (CP237)

COc1ccc2c(c1)C13CCCC[C@@H]1C(C2)N(C)CC3 (stereo partly drawn)
inactive: Potency (CP191) | Potency (CP192) | Potency (CP201) | Potency (CP211) | Potency (CP215) | Potency (CP217) | Potency (CP237)

CCCC(C)(COC(N)=O)COC(N)=O
inactive: Potency (CP185) | Potency (CP191) | Potency (CP192) | Potency (CP194) | Potency (CP201) | Potency (CP211) | Potency (CP217) | Potency (CP237)

CC(C)(C)NCC(O)c1cc(Cl)c(N)c(C(F)(F)F)c1 (stereo not drawn)
inactive: Potency (CP192) | Potency (CP201)
active: Potency (CP185) 10 µM | Potency (CP191) 4.47 µM | Potency (CP217) 11.2 µM | Potency (CP237) 7.08 µM

O=C1OC(c2ccc(O)c(S(=O)(=O)O)c2)(c2ccc(O)c(S(=O)(=O)O)c2)c2c(Br)c(Br)c(Br)c(Br)c21
inactive: Potency (CP185) | Potency (CP191) | Potency (CP192) | Potency (CP194) | Potency (CP201) | Potency (CP211) | Potency (CP215) | Potency (CP217) | Potency (CP237)

COc1ccc2c(c1OC)C(=O)O[C@H]2[C@@H]1c2cc3c(cc2CCN1C)OCO3
inactive: Potency (CP192) | Potency (CP194) | Potency (CP201) | Potency (CP203) | Potency (CP211) | Potency (CP215)

CC(C)(C)NCC(O)c1ccccc1Cl (stereo not drawn)
active: Potency (CP237) 8.91 µM
inactive: Potency (CP191) | Potency (CP192) | Potency (CP201) | Potency (CP211)

O=C(N/N=C/c1ccc([N+](=O)[O-])o1)c1cc([N+](=O)[O-])cc([N+](=O)[O-])c1O
active: Potency (CP185) 0.0631 µM | Potency (CP191) 0.178 µM | Potency (CP217) 0.0028 µM

CN1CCC(O)(c2ccc(F)cc2)C(C(=O)c2ccc(F)cc2)C1 (stereo not drawn)
inactive: Potency (CP185) | Potency (CP191) | Potency (CP192) | Potency (CP194) | Potency (CP201) | Potency (CP211) | Potency (CP215) | Potency (CP217) | Potency (CP237)

COC1CC(=C(c2cccs2)c2cccs2)C[N+](C)(C)C1 (stereo not drawn)
active: Potency (CP185) 6.31 µM | Potency (CP191) 5.01 µM | Potency (CP217) 6.31 µM | Potency (CP237) 11.2 µM

NNc1ccccc1
inactive: Potency (CP185) | Potency (CP191) | Potency (CP192) | Potency (CP194) | Potency (CP201) | Potency (CP211) | Potency (CP215) | Potency (CP217) | Potency (CP237)

Clc1ccc(C(c2ccc(Cl)cc2)C(Cl)(Cl)Cl)cc1
inactive: Potency (CP185) | Potency (CP192) | Potency (CP201) | Potency (CP211) | Potency (CP217)

O=C1c2ccccc2C(=O)C1C(=O)C(c1ccccc1)c1ccccc1
inactive: Potency (CP185) | Potency (CP191) | Potency (CP192) | Potency (CP194) | Potency (CP211) | Potency (CP215) | Potency (CP217) | Potency (CP237)

O=C1c2ccccc2C(=O)c2ccccc21
inactive: Potency (CP185) | Potency (CP192) | Potency (CP194) | Potency (CP201) | Potency (CP211) | Potency (CP215) | Potency (CP217) | Potency (CP237)

CC(C)c1cccc(C(C)C)c1O
inactive: Potency (CP185) | Potency (CP191) | Potency (CP192) | Potency (CP194) | Potency (CP201) | Potency (CP215) | Potency (CP217) | Potency (CP237)

C=CCN1C[C@H](C)N([C@H](c2ccc(C(=O)N(CC)CC)cc2)c2cccc(OC)c2)C[C@H]1C
inactive: Potency (CP192) | Potency (CP194) | Potency (CP201) | Potency (CP203) | Potency (CP211) | Potency (CP215)
active: Potency (CP237) 12.6 µM

CNC(C)(C)Cc1ccccc1
inactive: Potency (CP185) | Potency (CP191) | Potency (CP194) | Potency (CP201) | Potency (CP211) | Potency (CP215) | Potency (CP217)

CCCCC/C=C\C/C=C\C/C=C\C/C=C\CCCC(=O)NCC(=O)O
inactive: activity, negative = inhibition (CP185) 13.1% [at 2.67 µM] | activity, negative = inhibition (CP191) 8.29% [at 2.67 µM] | activity, negative = inhibition (CP192) -0.958% [at 2.67 µM] | activity, negative = inhibition (CP194) 0.793% [at 2.67 µM] | activity, negative = inhibition (CP201) 1.43% [at 2.67 µM] | activity, negative = inhibition (CP211) 8.66% [at 2.67 µM] | activity, negative = inhibition (CP215) 4.08% [at 2.67 µM] | activity, negative = inhibition (CP217) -11% [at 2.67 µM] | activity, negative = inhibition (CP237) 0.3% [at 2.67 µM]

O=C1Nc2ccc(Cl)cc2C(c2ccccc2Cl)=NC1O (stereo not drawn)
inactive: Potency (CP185) | Potency (CP191) | Potency (CP192) | Potency (CP194) | Potency (CP201) | Potency (CP211) | Potency (CP217) | Potency (CP237)

CC(C)NC(C)C
inactive: Potency (CP185) | Potency (CP191) | Potency (CP192) | Potency (CP194) | Potency (CP201) | Potency (CP211) | Potency (CP215) | Potency (CP217) | Potency (CP237)

COC(=O)C(c1ccccc1)C1CCCCN1 (stereo not drawn)
inactive: Potency (CP185) | Potency (CP191) | Potency (CP192) | Potency (CP201) | Potency (CP203) | Potency (CP211) | Potency (CP215) | Potency (CP217)
active: Potency (CP237) 12.6 µM

CCC1(CC)C(=O)C=CNC1=O
inactive: Potency (CP185) | Potency (CP191) | Potency (CP192) | Potency (CP194) | Potency (CP201) | Potency (CP211) | Potency (CP215) | Potency (CP217) | Potency (CP237)

COP(=S)(OC)Oc1ccc(S(=O)(=O)N(C)C)cc1
inactive: Potency (CP185) | Potency (CP191) | Potency (CP192) | Potency (CP194) | Potency (CP201) | Potency (CP211) | Potency (CP215) | Potency (CP217) | Potency (CP237)

CN1C(=O)C(O)N=C(c2ccccc2)c2cc(Cl)ccc21 (stereo not drawn)
inactive: Potency (CP185) | Potency (CP191) | Potency (CP192) | Potency (CP194) | Potency (CP201) | Potency (CP211) | Potency (CP217) | Potency (CP237)

CN1C(=O)CC(=O)N(c2ccccc2)c2cc(Cl)ccc21
inactive: Potency (CP185) | Potency (CP191) | Potency (CP192) | Potency (CP194) | Potency (CP201) | Potency (CP211) | Potency (CP215) | Potency (CP217) | Potency (CP237)

O=c1[nH]oc2c1CCNC2
inactive: Potency (CP185) | Potency (CP191) | Potency (CP192) | Potency (CP194) | Potency (CP201) | Potency (CP211) | Potency (CP215) | Potency (CP217) | Potency (CP237)
